Results as given in PubChem BioAssay AID743446 (Broad Institute, 2014).
Measured potencies and affinities stand elsewhere. Unmarked numbers belong to inactive results. How the calls were made is not given here.

test: HEK293 cell cytotoxicity, dose response, cytotoxicity control, plate reader, cherry-picked samples (AID 743446); conditions: hits give low values; at 26 µM unless noted

Row | SMILES | max activity
1 | COc1ccc(S(=O)(=O)N2CCCCN3[C@H](CO)[C@H](c4ccc(-c5cccnc5)cc4)[C@@H]3C2)cc1 | -10.9% [at 12 µM]
2 | NCC[C@H]1CC[C@H](NS(=O)(=O)Cc2ccccc2)[C@@H](CO)O1 | 24.3%
3 | Cc1ccc(S(=O)(=O)N2CCCCC2)cc1NC(=O)c1ccc2c(=O)n3c(nc2c1)CCCCC3 | 45.8% [at 6 µM]
4 | COc1cccc(-c2cc(C(=O)Nc3cccc(O)c3)no2)c1 | -7.14%
5 | COc1ccc2oc(C(=O)NCCc3ccccc3)c(C)c2c1 | -55.4%
6 | CC(C)N(C(=O)Nc1ccc2nsnc2c1)C(C)C | 12.5%
7 | O=C(CN1C(=O)c2ccccc2S1(=O)=O)c1ccc(F)cc1 | 63.1%
8 | C=CCn1c(SCC(=O)Nc2ncc(Cc3ccc(C)c(Cl)c3)s2)nnc1-c1ccncc1 | -6.05% [at 3 µM]
9 | COc1ccc(-n2cc(C(=O)c3ccccc3O)cn2)cc1 | 69.9% [at 3 µM]
10 | Cc1c(NC(=O)c2ccc(-c3ccccc3)cc2)cccc1C(=O)O | 41.3%
11 | O=C(CN1C(=O)c2ccccc2S1(=O)=O)c1ccc2c(c1)OCCCO2 | -22% [at 0.8 µM]
12 | COCC#Cc1ccc2c(c1)O[C@H](CN(C)S(=O)(=O)c1cccc(F)c1)[C@@H](C)CN([C@H](C)CO)S2(=O)=O | 14.5% [at 0.195 µM]
13 | CN(C)S(=O)(=O)c1cccc(NC(=O)COc2ccccc2C(=O)Nc2ccccc2)c1 | -34.1%
14 | CO[C@H]1CN(C)C(=O)c2ccc(NC(=O)C3CC3)cc2OC[C@@H](C)N(C(=O)Cc2ccccn2)C[C@H]1C | 22% [at 1.6 µM]
15 | CC(=O)c1ccc(NC(=O)c2noc3c2CCC3)cc1 | 12.6% [at 0.1 µM]
16 | COc1ccc(-c2cc(C(=O)N3CCCC3)no2)cc1 | 30.6% [at 0.195 µM]
17 | COc1cc(C(=O)Nc2nc(-c3cccs3)cs2)cc(OC)c1OC | 53.9% [at 6 µM]
18 | Cn1nnnc1SCC(=O)N1CCN(C(=O)c2ccco2)CC1 | -12.8% [at 0.05 µM]
19 | CC(C)(C)c1ccc(Cn2c(=O)cnc3ccccc32)cc1 | -26.8% [at 12 µM]

Row | SMILES | max activity
20 | Nc1c(C(=O)Nc2cccc(C(=O)O)c2)sc2nc3c(cc12)CCCC3 | -12.6% [at 0.1 µM]
21 | CC(C)(C)C(=O)Nc1ccc(NC(=O)c2ccco2)nc1 | 11.3% [at 0.38 µM]
22 | Cc1ccc(C(=O)Nc2ccc3c(c2)OCCO3)cc1 | 17.1% [at 0.05 µM]
23 | c1ccc(-c2cn3c4c(sc3n2)CCCC4)cc1 | -19.5%
24 | Cc1cnc(NC(=O)c2sc3ccccc3c2Cl)s1 | 35.5% [at 6 µM]
25 | C[C@H](CO)N1C[C@H](C)[C@H](CN(C)C(=O)Nc2ccccc2)OCCCC[C@H](C)Oc2ccc(NC(=O)NC3CCCCC3)cc2C1=O | 6.41%
26 | O=C(Nc1ccc(NC(=O)c2ccco2)nc1)c1ccco1 | -22.6%
27 | Cc1ccc(NC(=O)c2cnn(-c3ccccc3)c2C)cc1C | 11.5% [at 0.05 µM]
28 | C[C@H](CO)N1C[C@H](C)[C@H](CN(C)C(=O)Nc2cccc3ccccc23)OCCCC[C@H](C)Oc2ccc(NC(=O)c3ccccc3)cc2C1=O | 31.2% [at 12 µM]
29 | COc1ccc(C(=O)Nc2ccc3ccccc3c2)cc1 | 26.8% [at 0.8 µM]
30 | CCn1c(C)cc(C(=O)CN2C(=O)c3ccccc3S2(=O)=O)c1C | -18.9% [at 6 µM]
31 | O=C(O)c1c2c(nc3ccccc13)/C(=C/c1ccc(O)cc1)CC2 | 22.6%
32 | COCCn1c(C)cc(C(=O)CSc2nnnn2C2CCCC2)c1C | 21%
33 | N#C[C@@H]1[C@H](c2ccc(C#Cc3cccc(F)c3)cc2)[C@@H](CO)N1C(=O)C1CC1 | 10.4% [at 12 µM]
34 | C[C@@H]1CN([C@H](C)CO)C(=O)c2c(c3ccccc3n2C)-c2ccccc2CO[C@H]1CN(C)S(=O)(=O)c1cn(C)cn1 | 11.7% [at 12 µM]
35 | O=C(Nc1nc2c(s1)CCCC2)C1COc2ccccc2O1 (stereo not drawn) | 55.6% [at 0.05 µM]
36 | COc1ccc(-c2cc(C(=O)Nc3cccc(O)c3)no2)cc1 | 75.5% [at 0.195 µM]
37 | C=CCN1CCN(C(=O)CCCc2ccccc2)CC1 | 69.3% [at 12 µM]
38 | Cc1cc(C(=O)CSc2nnc3ccccn23)c(C)n1-c1ccccc1 | -21.9%
